Screen size: about 5,500 compounds; about 2,000 (36%) were called active. Roughly 18% stayed inconclusive and do not appear here. The list shows a part of the results. Unmarked numbers belong to inactive results. Rule as the data show it: active = normalized growth mostly below about 0.91 (no sharp cut-off); inconclusive = no clear call, values can overlap the other calls; inactive = mostly above about 0.92.
Assay: chemical genetic growth profiling, strain panel (AID 1159580);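 also: tested at 20 µM; growth read once vehicle control cultures reached saturation at 30 °C; 1 = growth at the plate median or of vehicle wells; lower values mean less growth of the strain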
Details: growth OD

## COc1ccc2c(c1)OC/C(=C\c1ccc(OC)c(O)c1)C2=O
S. cerevisiae deletion strains, locus YJR066W, strain TOR1, stronger effect = lower value
  normalized growth: 0.891
S. cerevisiae deletion strains, locus YKL009W, strain mrt4, stronger effect = lower value
  normalized growth: 0.843 (active)
S. cerevisiae deletion strains, locus YKL068W, stronger effect = lower value
  normalized growth: 0.948
S. cerevisiae deletion strains, locus YKL085W, strain MDH1 (second series), stronger effect = lower value
  normalized growth: 0.915 (active)
S. cerevisiae deletion strains, locus YKL085W, strain MDH1, stronger effect = lower value
  normalized growth: 0.915 (active)
S. cerevisiae deletion strains, locus YKL160W, strain elf1, stronger effect = lower value
  normalized growth: 0.831 (active)
S. cerevisiae deletion strains, locus YKL190W, strain CNB1, stronger effect = lower value
  normalized growth: 0.81 (active)
S. cerevisiae deletion strains, locus YKR001C, strain vps1, stronger effect = lower value
  normalized growth: 0.651 (active)
S. cerevisiae deletion strains, locus YKR026C, strain gcn3, stronger effect = lower value
  normalized growth: 0.946
S. cerevisiae deletion strains, locus YKR091W, strain srl3, stronger effect = lower value
  normalized growth: 0.962
S. cerevisiae deletion strains, locus YLL001W, strain dnm1, stronger effect = lower value
  normalized growth: 0.823 (active)
S. cerevisiae deletion strains, locus YLL026W, stronger effect = lower value
  normalized growth: 0.931
S. cerevisiae deletion strains, locus YLL041C, strain sdh2, stronger effect = lower value
  normalized growth: 0.955
S. cerevisiae deletion strains, locus YLR027C, strain aat2, stronger effect = lower value
  normalized growth: 0.84 (active)
S. cerevisiae deletion strains, locus YLR039C, strain RIC1, stronger effect = lower value
  normalized growth: 0.51 (active)
S. cerevisiae deletion strains, locus YLR058C, strain SHM2, stronger effect = lower value
  normalized growth: 0.774 (active)
S. cerevisiae deletion strains, locus YLR102C, strain apc9, stronger effect = lower value
  normalized growth: 0.824 (active)
S. cerevisiae deletion strains, locus YLR113W, strain HOG1, stronger effect = lower value
  normalized growth: 0.909
S. cerevisiae deletion strains, locus YLR221C, strain rsa3, stronger effect = lower value
  normalized growth: 0.841 (active)
S. cerevisiae deletion strains, locus YLR258W, strain gsy2, stronger effect = lower value
  normalized growth: 0.891 (active)
S. cerevisiae deletion strains, locus YLR262C, strain YPT6 (second series), stronger effect = lower value
  normalized growth: 0.719 (active)
S. cerevisiae deletion strains, locus YLR262C, strain YPT6, stronger effect = lower value
  normalized growth: 0.423 (active)
S. cerevisiae deletion strains, locus YLR268W, strain sec22, stronger effect = lower value
  normalized growth: 0.709 (active)
S. cerevisiae deletion strains, locus YLR320W, strain mms22, stronger effect = lower value
  normalized growth: 0.652 (active)
S. cerevisiae deletion strains, locus YLR330W, strain CHS5, stronger effect = lower value
  normalized growth: 0.467 (active)
S. cerevisiae deletion strains, locus YLR342W, strain FKS1 (second series), stronger effect = lower value
  normalized growth: 0.702 (active)
S. cerevisiae deletion strains, locus YLR342W, strain FKS1, stronger effect = lower value
  normalized growth: 0.885 (active)
S. cerevisiae deletion strains, locus YLR357W, strain rsc2, stronger effect = lower value
  normalized growth: 0.964
S. cerevisiae deletion strains, locus YLR370C, strain arc18, stronger effect = lower value
  normalized growth: 0.938
S. cerevisiae deletion strains, locus YLR371W, strain rom2, stronger effect = lower value
  normalized growth: 0.584 (active)
S. cerevisiae deletion strains, locus YLR384C, strain iki3, stronger effect = lower value
  normalized growth: 0.95
S. cerevisiae deletion strains, locus YLR418C, strain cdc73, stronger effect = lower value
  normalized growth: 0.322 (active)
S. cerevisiae deletion strains, locus YML016C, strain PPZ1, stronger effect = lower value
  normalized growth: 0.791 (active)
S. cerevisiae deletion strains, locus YML032C, strain rad52, stronger effect = lower value
  normalized growth: 0.787 (active)
S. cerevisiae deletion strains, locus YML120C, strain ndi1, stronger effect = lower value
  normalized growth: 0.858 (active)
S. cerevisiae deletion strains, locus YML124C, strain tub3, stronger effect = lower value
  normalized growth: 0.865 (active)
S. cerevisiae deletion strains, locus YMR058W, strain fet3, stronger effect = lower value
  normalized growth: 0.846 (active)
S. cerevisiae deletion strains, locus YMR078C, strain ctf18, stronger effect = lower value
  normalized growth: 0.458 (active)
S. cerevisiae deletion strains, locus YMR125W, strain sto1, stronger effect = lower value
  normalized growth: 0.863 (active)
S. cerevisiae deletion strains, locus YMR129W, stronger effect = lower value
  normalized growth: 0.946
S. cerevisiae deletion strains, locus YMR205C, strain PFK2, stronger effect = lower value
  normalized growth: 0.768 (active)
S. cerevisiae deletion strains, locus YMR223W, strain ubp8, stronger effect = lower value
  normalized growth: 0.761 (active)
S. cerevisiae deletion strains, locus YMR231W, strain pep5, stronger effect = lower value
  normalized growth: 0.977
S. cerevisiae deletion strains, locus YMR307W, strain GAS1, stronger effect = lower value
  normalized growth: 0.557 (active)
S. cerevisiae deletion strains, locus YNL067W, strain RPL9B, stronger effect = lower value
  normalized growth: 0.774 (active)
S. cerevisiae deletion strains, locus YNL071W, strain lat1, stronger effect = lower value
  normalized growth: 0.369 (active)
S. cerevisiae deletion strains, locus YNL183C, strain NPR1, stronger effect = lower value
  normalized growth: 0.924
S. cerevisiae deletion strains, locus YNL209W, strain ssb2, stronger effect = lower value
  normalized growth: 0.938
S. cerevisiae deletion strains, locus YNL233W, strain BNI4, stronger effect = lower value
  normalized growth: 0.448 (active)
S. cerevisiae deletion strains, locus YNL248C, strain rpa49, stronger effect = lower value
  normalized growth: 0.902
S. cerevisiae deletion strains, locus YNL250W, strain rad50, stronger effect = lower value
  normalized growth: 0.885 (active)
S. cerevisiae deletion strains, locus YNL271C, strain bni1, stronger effect = lower value
  normalized growth: 0.865 (active)
S. cerevisiae deletion strains, locus YNL298W, strain CLA4, stronger effect = lower value
  normalized growth: 0.895 (active)
S. cerevisiae deletion strains, locus YNL307C, strain MCK1, stronger effect = lower value
  normalized growth: 0.127 (active)
S. cerevisiae deletion strains, locus YNL322C, strain KRE1 (second series), stronger effect = lower value
  normalized growth: 0.95
S. cerevisiae deletion strains, locus YNL322C, strain KRE1, stronger effect = lower value
  normalized growth: 0.793 (active)
S. cerevisiae deletion strains, locus YNR049C, strain mso1, stronger effect = lower value
  normalized growth: 0.955
S. cerevisiae deletion strains, locus YNR052C, strain pop2, stronger effect = lower value
  normalized growth: 0.885 (active)
S. cerevisiae deletion strains, locus YOL006C, strain TOP1, stronger effect = lower value
  normalized growth: 0.563
S. cerevisiae deletion strains, locus YOL012C, strain htz1
  normalized growth: 0.356
S. cerevisiae deletion strains, locus YOL147C, strain pex11, stronger effect = lower value
  normalized growth: 0.542 (active)
S. cerevisiae deletion strains, locus YOR001W, strain rrp6, stronger effect = lower value
  normalized growth: 0.848 (active)
S. cerevisiae deletion strains, locus YOR061W, strain CKA2, stronger effect = lower value
  normalized growth: 0.93
S. cerevisiae deletion strains, locus YOR069W, strain VPS5, stronger effect = lower value
  normalized growth: 0.807 (active)
S. cerevisiae deletion strains, locus YOR070C, strain gyp1, stronger effect = lower value
  normalized growth: 0.882 (active)
S. cerevisiae deletion strains, locus YOR080W, strain dia2, stronger effect = lower value
  normalized growth: 0.925
S. cerevisiae deletion strains, locus YOR083W, strain WHI5, stronger effect = lower value
  normalized growth: 0.869 (active)
S. cerevisiae deletion strains, locus YOR106W, strain vam3, stronger effect = lower value
  normalized growth: 0.847 (active)
S. cerevisiae deletion strains, locus YOR136W, strain idh2, stronger effect = lower value
  normalized growth: 0.796 (active)
S. cerevisiae deletion strains, locus YOR144C, strain elg1, stronger effect = lower value
  normalized growth: 0.766 (active)
S. cerevisiae deletion strains, locus YOR184W, strain ser1, stronger effect = lower value
  normalized growth: 0.472 (active)
S. cerevisiae deletion strains, locus YOR231W, strain MKK1, stronger effect = lower value
  normalized growth: 0.995
S. cerevisiae deletion strains, locus YOR265W, strain rbl2, stronger effect = lower value
  normalized growth: 0.941
S. cerevisiae deletion strains, locus YOR270C, strain vph1, stronger effect = lower value
  normalized growth: 0.661 (active)
S. cerevisiae deletion strains, locus YOR290C, strain snf2, stronger effect = lower value
  normalized growth: 0.789 (active)
S. cerevisiae deletion strains, locus YOR316C, strain cot1, stronger effect = lower value
  normalized growth: 0.882 (active)
S. cerevisiae deletion strains, locus YPL051W, strain arl3, stronger effect = lower value
  normalized growth: 0.836 (active)
S. cerevisiae deletion strains, locus YPL055C, strain LGE1, stronger effect = lower value
  normalized growth: 0.576 (active)
S. cerevisiae deletion strains, locus YPL078C, strain atp4, stronger effect = lower value
  normalized growth: 0.836 (active)
S. cerevisiae deletion strains, locus YPL106C, strain sse1, stronger effect = lower value
  normalized growth: 0.729 (active)
S. cerevisiae deletion strains, locus YPL240C, strain hsp82, stronger effect = lower value
  normalized growth: 0.929
S. cerevisiae deletion strains, locus YPL241C, strain CIN2, stronger effect = lower value
  normalized growth: 0.958
S. cerevisiae deletion strains, locus YPL256C, strain CLN2, stronger effect = lower value
  normalized growth: 0.958
S. cerevisiae deletion strains, locus YPR119W, strain clb2, stronger effect = lower value
  normalized growth: 0.859 (active)
S. cerevisiae deletion strains, locus YPR141C, strain kar3, stronger effect = lower value
  normalized growth: 0.924
S. cerevisiae deletion strains, locus YPR163C, strain tif3, stronger effect = lower value
  normalized growth: 0.351 (active)
S. cerevisiae deletion strains, locus YPR167C, strain met16, stronger effect = lower value
  normalized growth: 0.811 (active)
S. cerevisiae deletion strains, strain wtn01, stronger effect = lower value
  normalized growth: 0.711 (active)
S. cerevisiae strains, strain wild type, stronger effect = lower value
  normalized growth: 0.663 (active)

Reference: PubChem BioAssay AID1159580 (chemical genetic matrix, 2015)
